Inconclusive results are not listed. Unmarked numbers belong to inactive results. The source made the active and inactive calls. Unless noted, calls come from the whole dose curve; as a rule, active = well fitted curve in the direction sought with a large enough effect; inconclusive = small, poorly fitted or top-dose-only effect, or another doubt; inactive = no such curve, though single readings can be large; an effect the other way counts as inactive or inconclusive.

Data on 32 molecules can be found in PubChem BioAssay (NCATS).

Assay [1] addresses Calcium and integrin-binding protein 1 (Homo sapiens) (UniProt Q99828). Description: Primary qHTS for Identification of Calcium Integrin Binding Protein 1 (CIB1) Competitor (AID 1508620).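 Note: GST tagged CIB1 binding a fluorescein labelled alphaIIb integrin peptide tracer; top concentration of the series differs between compounds.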 Summed up: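 Fluorescence polarization competition: CIB1-GST (1 uM final) preincubated with compound 15 min at room temperature, then FITC-labeled alphaIIb peptide (100 nM final) added for another 15 min. Polarization read at Ex 480/Em 540.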

Assay [2] in a line: Primary qHTS for small molecule stabilizers of the endoplasmic reticulum resident proteome: Secreted ER Calcium Modulated Protein (SERCaMP) assay (AID 1508630). Summed up: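 GLuc-SERCaMP-expressing SH-SY5Y cells, pretreated 16 h with compound, are challenged with thapsigargin to empty ER calcium stores; after 4 h, coelenterazine is added directly to the medium and luminescence is imaged.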

Assay [3] can be described thus: A High-Content qHTS Against Drug Library for the Identification of Small Molecules that Inhibit DYT1 Early Onset Primary Dystonia-Associated Cell Pathology (AID 1645839; calls by dose curve; note: potency is the fitted concentration of half-maximal effect). Summed up: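 Readout: %pathology, the punctate EGFP-TorsinA distribution from imaging, as the primary channel and cell count as the toxicity counterscreen. HEK293 Flp-In cells expressing delE TorsinA were induced with tetracycline and treated with compound for 48 h.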
In general terms: Quantitative high-throughput screening tests each substance at several concentrations.

In assay [4] the target is Cytochrome P450 2D6 (Homo sapiens) (UniProt P10635). Briefly: Cytochrome P450 family 2 subfamily D member 6 (CYP2D6) small molecule antagonists: luciferase biochemical (cell-free) qHTS assay (AID 1645840; active = well fitted curve in the direction sought with a large enough effect in the repeat runs; an effect the other way counts as inactive or inconclusive; note: nearly all actives have a fitted effect of over 55% in size; note: potency is the fitted concentration of half-maximal effect). Summed up:
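P450-Glo luminescent screen: recombinant CYP2D6 enzyme–proluciferin substrate mix preincubated with compound 10 min at room temperature, then NADPH regeneration added for 1 h at room temperature. Detection reagent added for 20 min; luciferin light read as relative luminescence units.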

Assay [5] addresses Cytochrome P450 2C9 (Homo sapiens) (UniProt P11712). Description: Cytochrome P450 family 2 subfamily C member 9 (CYP2C9) small molecule antagonists: luciferase biochemical (cell-free) qHTS assay (AID 1645842; active = well fitted curve in the direction sought with a large enough effect in the repeat runs; an effect the other way counts as inactive or inconclusive; note: nearly all actives have a fitted effect of over 55% in size; note: potency is the fitted concentration of half-maximal effect). The essentials:
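Luminescence, after 20 min with luciferin detection reagent, reflected CYP2C9 turnover during a 1 h NADPH-driven reaction at 37C. Enzyme-substrate mix contained 0.4% bovine serum albumin and was preincubated with compound 10 min at room temperature.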

Cytochrome P450 2D6 (Homo sapiens), sequence (P10635 whole entry, looked up): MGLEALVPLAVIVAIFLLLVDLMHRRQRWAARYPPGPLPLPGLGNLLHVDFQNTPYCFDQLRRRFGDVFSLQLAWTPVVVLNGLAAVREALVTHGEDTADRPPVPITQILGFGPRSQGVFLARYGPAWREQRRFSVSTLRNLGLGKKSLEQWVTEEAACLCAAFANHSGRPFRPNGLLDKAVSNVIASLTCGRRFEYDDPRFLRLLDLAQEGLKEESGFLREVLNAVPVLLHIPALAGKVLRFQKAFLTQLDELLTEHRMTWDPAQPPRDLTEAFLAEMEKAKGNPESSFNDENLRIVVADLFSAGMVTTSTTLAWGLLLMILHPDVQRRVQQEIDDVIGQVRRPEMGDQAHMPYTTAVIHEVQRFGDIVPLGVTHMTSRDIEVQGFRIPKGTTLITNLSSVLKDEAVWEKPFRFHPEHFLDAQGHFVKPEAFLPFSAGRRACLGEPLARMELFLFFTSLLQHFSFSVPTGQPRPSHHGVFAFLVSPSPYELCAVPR
Calcium and integrin-binding protein 1 (Homo sapiens), sequence (Q99828 whole entry, looked up): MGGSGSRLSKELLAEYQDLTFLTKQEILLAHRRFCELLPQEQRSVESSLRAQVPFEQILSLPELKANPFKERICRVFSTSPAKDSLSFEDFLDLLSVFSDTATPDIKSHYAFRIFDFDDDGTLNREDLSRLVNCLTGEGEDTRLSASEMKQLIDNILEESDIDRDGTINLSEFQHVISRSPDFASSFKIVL
Cytochrome P450 2C9 (Homo sapiens), sequence (P11712 whole entry, looked up): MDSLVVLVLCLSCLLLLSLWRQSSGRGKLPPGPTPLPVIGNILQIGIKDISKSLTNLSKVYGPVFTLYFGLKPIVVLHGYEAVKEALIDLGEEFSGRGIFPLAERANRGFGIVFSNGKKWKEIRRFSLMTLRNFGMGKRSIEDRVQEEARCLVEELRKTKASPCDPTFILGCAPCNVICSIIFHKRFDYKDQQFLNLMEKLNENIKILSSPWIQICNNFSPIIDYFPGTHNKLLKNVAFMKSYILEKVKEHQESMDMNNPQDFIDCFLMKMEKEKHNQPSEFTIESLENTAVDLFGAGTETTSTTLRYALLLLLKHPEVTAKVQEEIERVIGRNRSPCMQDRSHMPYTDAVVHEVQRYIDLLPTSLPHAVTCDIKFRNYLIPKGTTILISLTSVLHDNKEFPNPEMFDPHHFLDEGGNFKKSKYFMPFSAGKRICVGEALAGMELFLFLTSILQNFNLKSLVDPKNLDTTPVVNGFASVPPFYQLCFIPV

For the molecule `CN1C(=O)CC(C)(c2ccccc2)C1=O` (stereo not given), the Potency result in assay [1], in assay [2], in assay [3], in assay [4] and in assay [5] was “inactive” in each case.

With `Cc1ccc(C(C)OC(=O)C2(C)CCC(C(=O)O)C2(C)C)cc1` (stereo not given), the Potency result in assay [1], in assay [2], in assay [3], in assay [4] and in assay [5] was “inactive” each time.

For `C[C@H](CN1CCCC1)C(=O)c1ccc(C(F)(F)F)cc1`, the Potency result in assay [1], in assay [2], in assay [3] and in assay [5] was “inactive” throughout. In addition, the Potency in assay [4] is 2.19 µM (active).

`Cc1cccc(C)c1NC(=O)c1cc(S(N)(=O)=O)c(Cl)cc1O`: the Potency result in assay [1], in assay [2], in assay [3], in assay [4] and in assay [5] was “inactive” in each case.

Regarding `CN(CC1(C)CCCO1)S(=O)(=O)c1ccc(Cl)c(S(N)(=O)=O)c1` (stereo not given), the Potency result in assay [1], in assay [2], in assay [3], in assay [4] and in assay [5] was “inactive” each time.

Regarding `O=C1Nc2cc(Cl)ccc2Oc2ccccc21`, the Potency result in assay [1], in assay [2], in assay [3], in assay [4] and in assay [5] was “inactive” each time.

On to `O=C(CCCCCCCCC#CI)Oc1ccccc1`, for which the Potency result in assay [1], in assay [2] and in assay [3] was “inactive” throughout. Also, the Potency in assay [4] was 5.42 µM (active); in assay [5], 16.2 µM (active).

As for `O=C(O)c1[nH]n(-c2ccc(S(=O)(=O)O)cc2)c(=O)c1N=Nc1ccc(S(=O)(=O)O)cc1`, the Potency result in assay [1], in assay [2], in assay [3], in assay [4] and in assay [5] was “inactive” in each case.

For `CCOC(=O)O[C@]1(C(=O)OCCl)CC[C@H]2[C@@H]3CCC4=CC(=O)C=C[C@]4(C)[C@H]3[C@@H](O)C[C@@]21C`, the Potency result in assay [1], in assay [2], in assay [3], in assay [4] and in assay [5] was “inactive” each time.

As to `CO[C@@H]1[C@@H](O[C@@H]2O[C@H](C)[C@@H](O[C@H]3C[C@@](C)(O)[C@@H](O)[C@H](C)O3)[C@H](N(C)C)[C@H]2O)[C@@H](CC=O)C[C@@H](C)[C@@H](O[C@@H]2CC[C@H](N(C)C)[C@@H](C)O2)/C=C/C=C/C[C@@H](C)OC(=O)C[C@H]1OC(C)=O`, the Potency result in assay [1], in assay [2], in assay [3], in assay [4] and in assay [5] was “inactive” throughout.

With `Nc1ncnc2c1ncn2Cc1c(F)cccc1Cl`, the Potency entry in assay [1], in assay [2], in assay [3], in assay [4] and in assay [5] was “inactive” in each case.

On to `CNC(=O)c1cnn(-c2nc(N)c3ncn([C@@H]4O[C@H](CO)[C@@H](O)[C@H]4O)c3n2)c1`, for which the Potency result in assay [1], in assay [2], in assay [3], in assay [4] and in assay [5] was “inactive” each time.

For `CCOC(=O)C(=O)c1csc(NC=O)n1`, the Potency entry in assay [1], in assay [2], in assay [3] and in assay [5] was “inactive” in each case. The Potency in assay [4] is 19.5 µM (active).

As for `CC(NC(CCc1ccccc1)C(=O)O)C(=O)N1C(=O)N(C)CC1C(=O)O` (stereo not given), the Potency result in assay [1], in assay [2], in assay [3], in assay [4] and in assay [5] was “inactive” in each case.

In the case of `CCS(=O)(=O)c1ccc(OC)c(C(=O)OC)c1`, the Potency entry in assay [1], in assay [2], in assay [3], in assay [4] and in assay [5] was “inactive” in each case.

Turning to `O=C1CC2(CCCC2)CC(=O)N1CCNCC1COc2ccccc2O1` (stereo not given), the Potency result in assay [1], in assay [2], in assay [3] and in assay [5] was “inactive” each time. The Potency in assay [4] is 0.49 µM (active).

Take `Cc1cccc(C)c1NC(=O)c1ccc(N)cc1`: the Potency result in assay [1], in assay [2], in assay [3], in assay [4] and in assay [5] was “inactive” in each case.

Regarding `COc1ccc2nc(SCc3ncc(C)c(OC)c3C)[nH]c2c1`, the Potency entry in assay [1], in assay [2], in assay [3] and in assay [5] was “inactive” each time. The Potency in assay [4] was 12.3 µM (active).

Regarding `O=C(O)c1ccccc1Nc1cc(Cl)ccc1C(=O)O`, the Potency result in assay [1], in assay [2], in assay [3], in assay [4] and in assay [5] was “inactive” throughout.

On to `Cc1ccc2ccc(Cl)cc2n1`, for which the Potency result in assay [1], in assay [2], in assay [3], in assay [4] and in assay [5] was “inactive” each time.

Consider `CCCCCCn1c(=O)c2c(ncn2C)n(C)c1=O`, for which the Potency entry in assay [1], in assay [2], in assay [3], in assay [4] and in assay [5] was “inactive” throughout.

In the case of `CCOC(=O)OCC/C(SC(=O)OCC)=C(\C)N(C=O)Cc1cnc(C)nc1N`, the Potency entry in assay [1], in assay [2], in assay [3] and in assay [5] was “inactive” throughout. In assay [4], the Potency is 2.16 µM (active).

On to `O=C1NC(c2ccccc2)(c2ccccc2)C(=O)N1COP(=O)(O)O`, for which the Potency entry in assay [1], in assay [2], in assay [3], in assay [4] and in assay [5] was “inactive” each time.

Turning to `CC(=O)c1cc2ccccc2s1`, the Potency result in assay [1], in assay [2], in assay [3], in assay [4] and in assay [5] was “inactive” in each case.

Consider `CCN(CC)CCN`, for which the Potency entry in assay [1], in assay [2], in assay [3], in assay [4] and in assay [5] was “inactive” in each case.

Take `Cc1c(N)cccc1C(F)(F)F`: the Potency result in assay [1], in assay [2], in assay [3], in assay [4] and in assay [5] was “inactive” in each case.

In the case of `CC(C)CCCC(C)NCCC(C)C` (stereo not given), the Potency result in assay [1], in assay [2], in assay [3] and in assay [5] was “inactive” in each case. Besides, the Potency in assay [4] was 0.55 µM (active).

As for `CCCc1ncc(C(=O)O)s1`, the Potency result in assay [1], in assay [2], in assay [3], in assay [4] and in assay [5] was “inactive” each time.

`O=C(CCCCC(=O)Nc1c(I)cc(I)c(C(=O)O)c1I)Nc1c(I)cc(I)c(C(=O)O)c1I`: the Potency result in assay [1], in assay [2], in assay [3], in assay [4] and in assay [5] was “inactive” each time.

As to `CN1N=C(C(N)=O)CCC1=O`, the Potency entry in assay [1], in assay [2], in assay [3], in assay [4] and in assay [5] was “inactive” each time.

Consider `CN=C(N)NC(=O)Nc1c(C)cccc1C`, for which the Potency result in assay [1], in assay [2], in assay [3], in assay [4] and in assay [5] was “inactive” in each case.

As to `CC(=O)Oc1ccc(C2(c3ccc(OC(C)=O)cc3)Oc3ccccc3NC2=O)cc1`, the Potency result in assay [1], in assay [2] and in assay [4] was “inactive” each time. Further, the Potency was 12.6 µM (active) in assay [3] and 1.74 µM (active) in assay [5].
